The text below walks through data of ChEMBL document CHEMBL4513216, “Probing the Open Global Health Chemical Diversity Library for Multistage-Active Starting Points for Next-Generation Antimalarials” (ACS Infect Dis, 2020).

SMILES strings stand for the structures. About 2,700 (4%) of roughly 68,000 compounds showed an effect of 50% or more. For the sample, strong results were picked, then their nearest neighbours and some compounds at random.

The test system of this assay is Plasmodium berghei. In words: Screen against P. berghei liver stage (PbLuc), transformed with Luciferase, at 2uM. It counts as functional, HepG2. Conditions: tested at 2 uM.
Consider `CCc1nnc2n1CCN(C(=O)CN(C)Cc1ccccc1)C2`, for which the INHIBITION came out at -34.45%.
Take `COCc1nccc(C2CCCN(Cc3ccc(SC)cc3)C2)n1` (stereo not drawn): the INHIBITION is 35.63%.
Under `CCc1cnc(CN(C(C)=O)C2CCN(CCc3cccs3)C2)o1` (stereo not drawn) stands -9.66%.
For `COC(=O)[C@@H]1Cc2ncn(C)c2CN1S(=O)(=O)Cc1ccccc1`, the INHIBITION is given as 26.55%.
In the case of `Cn1cc(CNC2CCc3ncnn3C2)c(-c2ccncc2)n1` (stereo not drawn), the INHIBITION is reported as 49.88%.
For `C=C(C)COc1ccccc1CN1CCCC(C(=O)NCCCO)C1` (stereo not drawn), the INHIBITION is recorded as -25.95%.
`Cc1nc(CN(C)C2CCN(Cc3nc4ccccc4s3)C2)no1` (stereo not drawn): the INHIBITION was -75.02%.
As to `c1csc(CN2CC(c3nc(-c4cnccn4)no3)C2)c1`, the INHIBITION was found to be 26.54%.
For the molecule `COCc1ccccc1NC(=O)NC(C)c1ccc(C)o1` (stereo not drawn), the INHIBITION worked out at 53.19%.
On to `Cc1cccc(=O)n1CCC(=O)N1CCC2(CC1)OCCCC2O` (stereo not drawn), for which the INHIBITION is 62.96%.
For `COc1ccccc1CC(=O)N1CCC(NCc2ccncc2)CC1`, the INHIBITION is given as 44.71%.
In the case of `Cc1cnc(NC(=O)c2ccc(C3CCCN3CC(C)C)s2)s1` (stereo not drawn), the INHIBITION was 24.36%.
For the molecule `CCc1cc2c(N3CCCC(c4cc(C(N)=O)[nH]n4)C3)ncnc2s1` (stereo not drawn), the INHIBITION is reported as -126.83%.
In the case of `CC(Cn1cccn1)n1cnc2cccc(Cl)c2c1=O` (stereo not drawn) it was 33.52%.
In the case of `O=C(O)c1cccnc1N1CCN(Cc2ccc(F)cc2)C(CCO)C1` (stereo not drawn) it was 78.43%.
Regarding `CN1CCCN(C[C@@H]2CN(c3nc(C(N)=O)cs3)C[C@@H]2CO)CC1`, the INHIBITION is on record as 19.56%.
For `COc1ccc(C)cc1Nc1nc2c(C)nn(C)c2c(=O)n1C`, the INHIBITION is on record as -103.52%.
As for `CN1CCN(CCOc2ccc(NC(=O)c3ccoc3)cc2)CC1`, the INHIBITION stood at 6.78%.
Turning to `COc1ccccc1NC(=O)c1[nH]nc(C(C)C)c1Br`, the INHIBITION stood at -2.93%.
As to `COCCCNC(=O)C(C)n1nc(-c2ccco2)cc(N)c1=O` (stereo not drawn), the INHIBITION was -1.32%.
Under `O=C(c1cccnc1)N1CCOC(Cc2ccccc2Cl)C1` (stereo not drawn) stands -41.48%.
In the case of `O=C(CCc1nccs1)N1CCCC(N2CCNC2=O)C1` (stereo not drawn), the INHIBITION is reported as 7.74%.
Take `Nc1nc(CCNc2ncnc3c2CCN(C(=O)C2CC2)C3)cs1`: the INHIBITION was -26.81%.
Under `CC(C)(C)n1nc(C(=O)NC2CCN(CC(N)=O)CC2)cc1C1CC1` stands 52.74%; under `CCN1CCc2c(sc3c2C(=O)NC(C=Cc2ccccc2)N3)C1` (stereo not drawn), -18.77%.
Consider `O=C(N[C@@H]1CN(Cc2ccoc2)C[C@@H]2CCCO[C@@H]21)C1CCC1`, for which the INHIBITION is recorded as -8.62%.
On to `COc1ccc(C2=Nn3c(CCN)nnc3-c3ccccc3C2)cc1`, for which the INHIBITION is 54.73%.
In the case of `Cc1nc2n(n1)CC(NCc1cc(Cl)c3c(c1)OCCCO3)CC2` (stereo not drawn), the INHIBITION came out at 3.86%.
With `Cc1ccccc1S(=O)(=O)NC(=O)C1(c2ccccc2)CCC1`, the INHIBITION was determined as 28.54%.
With `CN(C)c1cc(CNc2cncc(-n3cccn3)n2)ccn1`, the INHIBITION turned out to be -15.92%.
Turning to `CN(CCSc1ccccc1)C(=O)c1cn2c(n1)CNCC2`, the INHIBITION is listed as 54.29%.
Under `CCn1cc2c(n1)CN(Cc1ccncc1)CC2COCC1CC1` (stereo not drawn) stands 14.94%; under `CCN(C)Cc1n[nH]c(=O)n1-c1cc(F)ccc1C`, 5.78%; under `CN(Cc1cccc(F)c1)C(=O)CN1CCCC1CCc1ccccc1` (stereo not drawn), 80.56%.
For `Cc1cc(C2CCCN2C(=O)c2ccc(OCC(N)=O)cc2)no1` (stereo not drawn), the INHIBITION is given as 34.18%.
Take `COCCN(Cc1cccnc1)S(=O)(=O)c1cc(C)ccc1F`: the INHIBITION stood at 37.79%.
With `O=C(CN1CCOc2ccccc2C1)NCc1cc2n(n1)CCNC2`, the INHIBITION came to 5.75%.
In the case of `O=C(NCc1ccccn1)NCC(c1ccco1)N1CCCC1` (stereo not drawn), the INHIBITION came out at 53.61%.
Under `Cn1cc(CN2CCO[C@H]3CN(Cc4ccsc4)C[C@H]32)cn1` stands 1.88%; under `CCn1nc(C)c(NC(=O)CN2CC[C@H](CO)[C@@H](O)C2)c1C`, 7.29%; under `Cc1noc([C@H]2C[C@@H]3CCN(C(=O)N(C)C)C[C@H]3O2)n1`, -7.58%.
`CC(C)(O)CSCCNC(=O)c1cc(F)ccc1F`: the INHIBITION was found to be 35.56%.
On to `Cc1cccc(S(=O)(=O)N2CC[C@H]3[C@H]2CCN3c2ncccn2)c1`, for which the INHIBITION was 29.19%.
Regarding `Cc1nc2ccccc2nc1CN1CCCC1c1c(C)nn(C)c1C` (stereo not drawn), the INHIBITION was 28.51%.
With `N[C@H]1CN(C(=O)c2ccccc2OCc2ccccc2)C[C@@H]1C1CC1`, the INHIBITION is recorded as 13.86%.
In the case of `O=C(NCCN1CCOCC1)c1ccn(COc2ccc(F)cc2)n1` it was -10.62%; in that of `Cc1nc(C)n(CC2CCCN(Cc3nnc(-c4ccco4)o3)C2)n1` (stereo not drawn), 22.51%.
`Cc1ccc(C)c(NS(=O)(=O)c2cc3c(c(C(=O)O)c2)OCCO3)c1`: the INHIBITION was found to be -5.09%.
